Data from PubChem BioAssay (EPA / NIEHS).
Where “and” joins values, the source holds several entries; their conditions need not be identical. Identical values can stand only once. Calls of active or inactive are those of the source. The calls were made as follows: active = hit-call score of the fitted dose curve at least 0.9, where 1 is the maximum; inactive = score below 0.9.

What follows are compounds tested on Monocyte Chemoattractant Protein-1 (MCP1), CCL2 (gene 6347) (assay: BSK_3C_MCP1: BioMAP Diversity Plus: 3C Assay for Monocyte Chemoattractant Protein-1 (MCP1) Biomarker Activity (AID 2283017)). Conditions: primary human endothelial cells (HUVEC); actives raise or lower the signal.
Protocol: BSK_3C is a cell-based, multiplexed-readout assay that uses umbilical vein endothelium, a human vascular primary cell, with measurements taken at 24 hours after chemical dosing in a 96-well plate.BSK_3C_MCP1 is an assay component measured in the BSK_3C assay. It measures MCP-1 antibody related to regulation of gene expression using ELISA technology.Data from the assay component BSK_3C_MCP1 was analyzed into 1 assay endpoint. This assay endpoint, BSK_3C_MCP1, was analyzed with bidirectional fitting relative to DMSO as the negative control and baseline of activity. Using a type of binding reporter, gain or loss-of-signal activity can be used to understand changes in the signaling as they relate to the gene CCL2. Furthermore, this assay endpoint can be referred to as a primary readout, because this assay has produced multiple assay endpoints where this one serves a signaling function. To generalize the intended target to other relatable targets, this assay endpoint is annotated to the cytokine intended target family, where the subfamily is chemotactic factor.
The levels of cell surface (or secreted, indicated by the prefix "s") biomarker endpoints were measured by ELISA. Overt cytotoxicity to cells in confluent adherent cultures (all systems other than the BT system) was assessed by measuring total protein levels using sulforhodamine B (SRB) staining in parallel cultures at the time of biomarker measurements, indicated as SRB endpoints. For proliferation assays for adherent cell types, individual cell types are cultured at sub-confluence and relative cell numbers quantified by SRB staining at time points optimized for each system (48 h: 3C and CASM3C systems; 72 h: BT and HDF3CGF systems; 96 h: SAg system). SRB was performed by staining cells with 0.1% SRB after fixation with 10% TCA and reading wells at 560 nm.Viability and proliferation of PBMC (T cells) was quantified by Alamar Blue reduction for the SAg and BT systems. For PBMC viability (referred to as PBMC Cytotoxicity within the assay endpoint names), cells were plated (75,000/well in a 96-well plate) and then chemical samples added for 1 h before addition of activators, SEB and TSST-1 (20 ng/mL final concentration each). Cells were incubated for 90 h. Then, Alamar Blue (20 uL/well) (Invitrogen, Cat DAL1100) was added for 6 h, and the plates were read with a fluorescence microplate reader at 546/580 nm (excitation/emission). For PBMC proliferation, cells were plated and activated as above but incubated for only 16 h prior to addition of Alamar Blue. Plates were read after 6 h.

outcome, inactive:
COc1ccc(C(=O)c2ccccc2O)c(O)c1, C1CN(CCOCCN2CCOCC2)CCO1, CCCCCCCCCC/C=C/C1CC(=O)OC1=O (configuration not stated), CCCCCCC(O)CCCCCCCCCCC(=O)OC (configuration not stated), CC[N+](CC)(CC(=O)Nc1c(C)cccc1C)Cc1ccccc1, COC(=O)/C=C\C(=O)OC, CCC[Si](OC(C)=O)(OC(C)=O)OC(C)=O, CC(C)C1OCCN1CCOC(=O)NCCCCCCNC(=O)OCCN1CCOC1C(C)C (configuration not stated), Cc1c(C(N)=O)cc([N+](=O)[O-])cc1[N+](=O)[O-], CN(C)CCC(c1ccc(Cl)cc1)c1ccccn1 (configuration not stated), Sc1nc2ccccc2s1, CN(C)Cc1cc(C(C)(C)C)c(O)c(C(C)(C)C)c1, Oc1cccc2ccccc12, COc1ccccc1Oc1c(NS(=O)(=O)c2ccc(C(C)(C)C)cc2)nc(-c2ncccn2)nc1OCCO, COc1cc(CNC(=O)CCCC/C=C/C(C)C)ccc1O, CCC(C)=NO, Cc1cccnc1, CC[N+](CC)(CC(=O)Nc1c(C)cccc1C)Cc1ccccc1 (tested in a mixture with another compound), Cc1cc(-n2nc3ccc(Cl)cc3n2)c(O)c(C(C)(C)C)c1, O=C(C(=O)c1ccccc1)c1ccccc1

AC50, active:
CCCCCCCCCCC1CO1 (configuration not stated) 31 µM, CCCCC(CC)COC(=O)C=Cc1ccc(OC)cc1 (configuration not stated) 33 µM, CN(C)c1ccc(C(c2ccccc2)c2ccc(N(C)C)cc2)cc1 11.9 µM, CCCCCCCCCCCCCCCCCC[N+](C)(C)C 1.68 µM, OC(C(F)(F)F)(C(F)(F)F)C(O)(C(F)(F)F)C(F)(F)F 49.9 µM and 50.5 µM, O=[N+]([O-])c1cc(S(=O)(=O)Nc2ccccc2)ccc1Nc1ccccc1 32.3 µM and 30 µM, CC(C)CC(=O)CC(C)CC(C)C (configuration not stated) 31.2 µM
